Laboratory results published in PubChem BioAssay (EPA / NIEHS).
Inconclusive results are not listed. Activity calls are given as the source filed them. Rule for the calls, unless noted: active = hit-call score of the fitted dose curve at least 0.9, where 1 is the maximum; inactive = score below 0.9.

What was measured:
[1] = CCTE_Shafer_MEA_acute_per_network_burst_spike_number_std: CCTE's Neural Acute Assay for Standard Deviation of Number of Spikes in a Network Burst, Shafer Lab (AID 2284020);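 note: fitted for decrease in spike-number SD versus DMSO so actives lower it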
Procedure, shortened: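 Rat cortical cultures, DIV 13/15, 37 C; 20-min stabilisation, 40-min baseline, compound 0.03-40 uM, 40-min re-record. Spikes detected at 8x rms noise (300-5000 Hz band-pass). Readout: % change from baseline in per-burst spike-number SD.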

[2] = CCTE_Shafer_MEA_acute_per_network_burst_electrodes_number_mean: CCTE's Neural Acute Assay for Mean Number of Electrodes in a Network Burst, Shafer Lab (AID 2284021);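 note: curves fitted for decreases only so hits reduce electrodes per burst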
Procedure, shortened: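 Cultures of rat cortex neurons were exposed on DIV 13 or 15 to compounds at 0.03-40 uM in at least three wells each. Activity over 40 min before and 40 min after exposure at 37 C gave the percent change in electrodes per network burst.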

[3] = CCTE_Shafer_MEA_acute_network_burst_percentage: CCTE's Neural Acute Assay for Percentage of Network Bursts, Shafer Lab (AID 2284022);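 note: curves fitted for loss so actives lower network burst percentage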
Procedure, shortened: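 Cortical neurons from rat were grown over microelectrode arrays and used on day 13 or 15 in vitro. Wells with at least 10 active electrodes received test chemical at 0.03-40 uM. Activity during 40 min of exposure was compared with the preceding 40-min baseline.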

[4] = CCTE_Shafer_MEA_acute_cross_correlation_area: CCTE's Neural Acute Assay for Area of Cross Correlation, Shafer Lab (AID 2284024);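 note: area under pooled inter-electrode spike cross-correlation near zero lag as percent change from own baseline; curves fitted for loss of cross-correlation area so actives lower synchrony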
Procedure, shortened: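 Acute exposure of mature rat cortical networks (day 13 or 15 post-plating) to 0.03-40 uM compound. Spontaneous spiking on MEA, 40 min pre- and post-dose at 37 C.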

[5] = CCTE_Shafer_MEA_acute_cross_correlation_HWHM: CCTE's Neural Acute Assay for Cross Correlation at Half Width at Half Maximum, Shafer Lab (AID 2284026);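 note: percent change per well from pre-dose baseline in spike cross-correlogram half width; hits are a decrease in cross-correlogram half width relative to DMSO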
Procedure, shortened: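 Primary cortex (rat), MEA, DIV 13/15; compound 0.03-40 uM; 40 min pre + 40 min post at 37 C; spike threshold 8x rms; wells need ≥10 active electrodes; endpoint = % change in cross-correlogram HWHM vs baseline, DMSO negative control.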

[6] = CCTE_Shafer_MEA_acute_synchrony_index: CCTE's Neural Acute Assay for Synchrony, Shafer Lab (AID 2284027);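 note: network synchrony index of spontaneous spiking in primary rat cortical neurons on MEAs; fitted for loss of signal so actives lower synchrony relative to DMSO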
Procedure, shortened: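 The synchrony index is taken as percent change per well between a 40 min baseline and a 40 min recording with compound (0.03–40 uM), at 37C. Rat cortical cultures on multiwell MEAs at DIV 13 or 15, spike threshold 8× rms noise.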

[7] = target: Estrogen receptor (Homo sapiens) (UniProt P03372); assay: CCTE_Deisenroth_AIME_384WELL_LUC_Active: CCTE's 384-well Estrogen Receptor Transactivation Assay with AIME metabolic competence (ERTA luciferase; metabolism positive), Deisenroth Lab (AID 2284030; active = hit-call score of the fitted dose curve at least 0.9, where 1 is the maximum)
Sequence of Estrogen receptor (Homo sapiens) (P03372 whole entry, looked up): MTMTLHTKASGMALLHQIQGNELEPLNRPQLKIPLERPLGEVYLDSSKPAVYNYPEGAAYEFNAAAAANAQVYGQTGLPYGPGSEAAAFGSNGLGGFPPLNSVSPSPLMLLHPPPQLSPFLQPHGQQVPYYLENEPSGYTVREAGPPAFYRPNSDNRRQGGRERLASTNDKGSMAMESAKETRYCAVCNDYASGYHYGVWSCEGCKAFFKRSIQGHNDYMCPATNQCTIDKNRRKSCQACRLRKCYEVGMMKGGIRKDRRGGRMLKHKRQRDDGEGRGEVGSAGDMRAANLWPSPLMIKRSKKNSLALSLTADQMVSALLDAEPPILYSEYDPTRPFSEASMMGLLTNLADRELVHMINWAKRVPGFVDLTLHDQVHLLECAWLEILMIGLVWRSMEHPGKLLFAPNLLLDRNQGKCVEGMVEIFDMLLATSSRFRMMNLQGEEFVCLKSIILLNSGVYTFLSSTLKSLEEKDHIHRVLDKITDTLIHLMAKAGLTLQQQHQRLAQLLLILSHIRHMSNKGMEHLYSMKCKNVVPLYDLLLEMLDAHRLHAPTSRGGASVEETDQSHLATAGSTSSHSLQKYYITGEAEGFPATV
Procedure, shortened: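 In this metabolism-positive format, a 2-hour exposure to alginate-immobilized rat S9 precedes a 24 hour luciferase transactivation readout in VM7Luc4E2 cells. Dosing spans 10 concentrations from 0.002 to 200 uM.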

[8] = CCTE_Deisenroth_AIME_384WELL_CTox_Active: Cytotoxicity Assessment (CTOX) in CCTE's 384-well Estrogen Receptor Transactivation Assay with AIME metabolic competence (metabolism positive), Deisenroth Lab (AID 2284037; active = hit-call score of the fitted dose curve at least 0.9, where 1 is the maximum;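 note: chemicals first conditioned 2 h by alginate-bound induced rat liver S9 before cells; activity means signal loss indicating cell death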)
Procedure, shortened: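 Chemicals pre-incubated 2 hours with alginate-immobilised phenobarbital/beta-naphthoflavone-induced male Sprague Dawley rat liver S9, then conditioned medium applied 24 hour to VM7Luc4E2 cells. Viability by fluorogenic protease substrate; 10-point series 0.002 - 200 uM.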

[9] = target: Estrogen receptor (Homo sapiens) (UniProt P03372); assay: CCTE_Deisenroth_AIME_384WELL_LUC_Inactive: CCTE's 384-well Estrogen Receptor Transactivation Assay without AIME metabolic competence (ERTA luciferase; metabolism negative), Deisenroth Lab (AID 2284038; active = hit-call score of the fitted dose curve at least 0.9, where 1 is the maximum;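 note: hits raise estrogen receptor luciferase signal so potencies reflect agonists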)
Procedure, shortened: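 VM7Luc4E2 ER transactivation, luciferase bioluminescence after 24 h, using medium pre-incubated 2 h with S9-free alginate microspheres. Concentrations 0.002–200 uM; gain of signal fitted relative to 17beta-estradiol.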

[10] = CCTE_Shafer_MEA_dev_firing_rate_mean: CCTE's Neural Network Formation Assay for Mean Firing Rate, Shafer Lab (AID 2284031);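 note: curve fitted for loss of firing so AC50 reflects decreased mean firing rate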
Procedure, shortened: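 Spike frequency (spikes/recording length, averaged over active electrodes) was recorded on days 5, 7, 9 and 12 and collapsed to AUC; rat cortical cultures received compound continuously over 12 days of network development.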

[11] = CCTE_Shafer_MEA_dev_per_burst_spike_percent: CCTE's Neural Network Formation Assay for Percent of Spikes in a Burst, Shafer Lab (AID 2284032);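 note: fitted as a decrease in burst spike percentage below DMSO baseline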
Procedure, shortened: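 Value is trapezoidal AUC over recordings on days 5, 7, 9 and 12 of the well-mean fraction of spikes falling in single-electrode bursts; rat cortical cultures exposed continuously from plating, treatment renewed DIV 5 and 9, fitted downward against DMSO.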

[12] = CCTE_Shafer_MEA_dev_active_electrodes_number: CCTE's Neural Network Formation Assay for Number of Active Electrodes, Shafer Lab (AID 2284040; active = hit-call score of the fitted dose curve at least 0.9, where 1 is the maximum;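 note: potency for loss of active electrodes versus DMSO so lower counts are hits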)
Procedure, shortened: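 Counts electrodes per well firing at least 5 spikes/min, recorded on days 5, 7, 9 and 12 in rat cortical cultures dosed continuously from plating (treatment refreshed DIV 5, 9). Value is the area under the curve over recordings, fitted downward relative to DMSO.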

[13] = CCTE_Shafer_MEA_dev_burst_rate: CCTE's Neural Network Formation Assay for Burst Rate, Shafer Lab (AID 2284042);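 note: potency for loss of burst rate below DMSO control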
Procedure, shortened: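 Developmental network assay measuring how 12-day exposure of rat cortical neuron cultures alters bursting on extracellular MEA recordings. Values are AUC of well-mean burst rate across four recording days, relative to DMSO vehicle.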

[14] = CCTE_Shafer_MEA_dev_bursting_electrodes_number: CCTE's Neural Network Formation Assay for Number of Bursting Electrodes, Shafer Lab (AID 2284043; active = hit-call score of the fitted dose curve at least 0.9, where 1 is the maximum;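 note: potency is for loss of bursting electrodes relative to DMSO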)
Procedure, shortened: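 Rat cortical primary neurons, 48-well MEA, 16 electrodes/well; dosing DIV 0–12, re-dosed with full media change DIV 5, 9. Recordings DIV 5/7/9/12, AxIS adaptive spike detector; bursting electrode = ≥1 burst/2 min. AUC across days; loss of signal vs DMSO.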

[15] = CCTE_Shafer_MEA_dev_per_burst_interspike_interval: CCTE's Neural Network Formation Assay for Burst Interspike Interval, Shafer Lab (AID 2284044);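 note: potency for a decrease of within-burst interspike interval below DMSO level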
Procedure, shortened: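 Developmental network-formation MEA in primary rat cortical cultures with exposure spanning days 0–12. Within-burst ISI is averaged per well and integrated across recording days by area under the curve, with DMSO as negative control baseline.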

[16] = CCTE_Deisenroth_AIME_384WELL_CTox_Inactive: Cytotoxicity Assessment (CTOX) in CCTE's 384-well Estrogen Receptor Transactivation Assay without AIME metabolic competence (metabolism negative), Deisenroth Lab (AID 2284039; active = hit-call score of the fitted dose curve at least 0.9, where 1 is the maximum;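 note: cell viability via live-cell protease substrate cleaved to fluorescent probe; cells exposed 24 h to medium preincubated 2 h with alginate-water beads without S9; loss of fluorescence signal means loss of viability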)
Procedure, shortened: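 Fluorescence from a live-cell protease substrate, read after 24 h in VM7Luc4E2 cells, indicated viability. Test medium came from a 2 h AIME step without hepatic S9 (alginate-water microspheres); concentrations spanned 0.002 - 200 uM, single technical replicate per run.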

[17] = target: Estrogen receptor (Homo sapiens) (UniProt P03372); assay: CCTE_Deisenroth_AIME_96WELL_LUC_Active: CCTE's 96-well Estrogen Receptor Transactivation Assay with AIME metabolic competence (ERTA luciferase; metabolism positive), Deisenroth Lab (AID 2284023; active = hit-call score of the fitted dose curve at least 0.9, where 1 is the maximum)
Procedure, shortened: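 Metabolism-positive mode: induced rat hepatic S9 in alginate microspheres conditions test solutions (0.002 - 200 uM, 10 points) for 2 hours. VM7Luc4E2 ER luciferase reporter cells then exposed 24 h; positive-direction fit against 17beta-estradiol, n=4 typical.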

[18] = target: Estrogen receptor (Homo sapiens) (UniProt P03372); assay: CCTE_Deisenroth_AIME_96WELL_LUC_Inactive: CCTE's 96-well Estrogen Receptor Transactivation Assay without AIME metabolic competence (ERTA luciferase; metabolism negative), Deisenroth Lab (AID 2284025; active = hit-call score of the fitted dose curve at least 0.9, where 1 is the maximum)
Procedure, shortened: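 Metabolism-negative arm: chemicals (0.002–200 uM, 10 points) incubated 2 h with alginate-water microspheres, then medium moved onto VM7Luc4E2 cells for 24 h luciferase read-out. Positive direction vs 17beta-estradiol; n≥4 experiments.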

[19] = CCTE_Deisenroth_AIME_96WELL_CTox_Active: Cytotoxicity Assessment (CTOX) in CCTE's 96-well Estrogen Receptor Transactivation Assay with AIME metabolic competence (metabolism positive), Deisenroth Lab (AID 2284028; active = hit-call score of the fitted dose curve at least 0.9, where 1 is the maximum)
Procedure, shortened: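 Cytotoxicity in VM7Luc4E2 breast cells after 24 h exposure to medium from a 2 h metabolic pre-incubation with induced rat hepatic S9 in alginate microspheres; fluorescent live-cell protease readout, 10-point series 0.002–200 uM, n=4.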

[20] = CCTE_Deisenroth_AIME_96WELL_CTox_Inactive: Cytotoxicity Assessment (CTOX) in CCTE's 96-well Estrogen Receptor Transactivation Assay without AIME metabolic competence (metabolism negative), Deisenroth Lab (AID 2284029; active = hit-call score of the fitted dose curve at least 0.9, where 1 is the maximum)
Procedure, shortened: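 Metabolism-negative mode: alginate-water lids without rat S9, 2 h pre-incubation of 10-point series (0.002 - 200 uM). Conditioned medium on VM7Luc4E2 cells 24 h; loss of fluorescent live-cell protease signal marks cytotoxicity.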

Measured: AC50

CN(C)C(=O)NC1(c2ccccc2)CCN(CC[C@@]2(c3ccc(F)c(F)c3)CN(C(=O)c3ccccc3)CCO2)CC1
active: [3] 5 µM | [5] 20 µM
inactive: [1] | [2] | [4] | [6]

CC(N)=O
inactive: [1] | [2] | [3] | [4] | [5] | [6]

OCC(CO)n1cnc(-c2ccc(F)cc2)c1-c1ccnc(Oc2ccccc2)n1
active: [4] 3.9 µM
inactive: [1] | [2] | [3] | [5] | [6]

O=C(O)CN(CC(=O)O)CC(=O)O
inactive: [1] | [2] | [3] | [4] | [5] | [6] | [8]
active: [7] 28.5 µM | [9] 28.8 µM

CCN(CC)CCOc1ccc(C(=C(Cl)c2ccccc2)c2ccccc2)cc1
inactive: [1] | [2] | [3] | [4] | [5] | [6]

CN(C)CCCN1c2ccccc2Sc2ccc(Cl)cc21
active: [5] 31.5 µM | [6] 32.2 µM | [10] 3.43 µM | [11] 6.1 µM | [12] 5.17 µM | [13] 5.08 µM | [14] 4.33 µM | [15] 8.95 µM
inactive: [1] | [2] | [3]

CC(C)NCC(O)c1ccc(O)c(O)c1 (stereo not drawn)
active: [8] 106 µM | [16] 100 µM
inactive: [1] | [2] | [3] | [4] | [5] | [6]

CSc1ccc(Oc2ccc(S(N)(=O)=O)cc2CN(C)C)cc1C
inactive: [1] | [2] | [3] | [4] | [7] | [8] | [9] | [16]
active: [5] 31.7 µM | [6] 31.3 µM

C/C=C/c1ccc(OC)cc1
inactive: [1] | [2] | [3] | [4] | [5] | [6] | [8] | [16]

Cc1cc(Cc2ccc(N)c(C)c2)ccc1N
active: [1] 20 µM | [2] 29.9 µM | [3] 29.6 µM | [5] 26 µM | [6] 20 µM
inactive: [4]

O=C1OC(c2ccc(O)cc2)(c2ccc(O)cc2)c2ccccc21
active: [1] 20 µM | [3] 31 µM | [6] 28.5 µM
inactive: [2] | [4] | [5]

CCc1cc(C2=C(C(=O)O)N(c3ccccc3C(F)(F)F)S(=O)(=O)c3ccccc32)cc2c1OCO2
inactive: [2] | [3] | [4] | [5] | [6]

COC(=O)[C@H]1[C@H]2C[C@@H]3c4[nH]c5cc(OC)ccc5c4CCN3C[C@H]2C[C@@H](OC(=O)c2cc(OC)c(OC)c(OC)c2)[C@@H]1OC
inactive: [2] | [3] | [4]
active: [1] 20 µM | [5] 20 µM | [6] 4.97 µM | [10] 2.8 µM | [11] 5.76 µM | [12] 5.24 µM | [13] 5.23 µM | [14] 3.34 µM | [15] 3.76 µM

O=C(N[C@@H](c1ccccc1)[C@@H]1CCCCN1)c1cccc(C(F)(F)F)c1Cl
active: [1] 5 µM | [2] 5 µM | [3] 9.12 µM | [4] 1.99 µM | [5] 9.13 µM | [6] 5 µM

Cc1cc(SC2=C(O)C[C@@](CCc3ccc(N)cc3)(C(C)C)OC2=O)c(C(C)(C)C)cc1CO
active: [4] 20 µM
inactive: [1] | [2] | [3] | [5] | [6]

Oc1ccc(O)cc1
active: [17] 50.2 µM | [18] 71.8 µM
inactive: [1] | [2] | [3] | [4] | [5] | [6] | [19] | [20]

Cc1ccc(C(C)(C)C)c(O)c1
inactive: [1] | [2] | [3] | [4] | [6] | [7] | [8] | [9] | [16]
active: [5] 11.8 µM

CCCCC(CC)COP(=O)(OCC(CC)CCCC)OCC(CC)CCCC (stereo not drawn)
inactive: [1] | [2] | [3] | [4] | [5] | [6]

Cc1ccc(-c2cc(C(F)(F)F)nn2-c2ccc(S(N)(=O)=O)cc2)cc1
inactive: [1] | [2] | [3] | [4] | [6]
active: [5] 20 µM
